MCF10A rereplic = induces DNA re-replication in MCF 10a normal breast cells. MCF 10A DNA re-replication, Hoechst nuclear intensity, 48 h. Potency, µM (top dose mostly 46.1 µM), actives largely listed as activators. 350,000 tested, 2.9% active; further: nearly all actives have a fitted effect of over 50% in size
RORgamma inh = inhibitors of mouse ROR gamma transcriptional activity; P51450; Drosophila S2 Gal4-RORgamma UAS-luciferase reporter, 20 h; Potency, µM (highest dose often 53.6 µM), most hits filed as inhibitors; 310,000 tested, 5.4% active; further: nearly all actives have a fitted effect of over 60% in size
Target sequence (P51450 whole entry, looked up, the tested form may be a part): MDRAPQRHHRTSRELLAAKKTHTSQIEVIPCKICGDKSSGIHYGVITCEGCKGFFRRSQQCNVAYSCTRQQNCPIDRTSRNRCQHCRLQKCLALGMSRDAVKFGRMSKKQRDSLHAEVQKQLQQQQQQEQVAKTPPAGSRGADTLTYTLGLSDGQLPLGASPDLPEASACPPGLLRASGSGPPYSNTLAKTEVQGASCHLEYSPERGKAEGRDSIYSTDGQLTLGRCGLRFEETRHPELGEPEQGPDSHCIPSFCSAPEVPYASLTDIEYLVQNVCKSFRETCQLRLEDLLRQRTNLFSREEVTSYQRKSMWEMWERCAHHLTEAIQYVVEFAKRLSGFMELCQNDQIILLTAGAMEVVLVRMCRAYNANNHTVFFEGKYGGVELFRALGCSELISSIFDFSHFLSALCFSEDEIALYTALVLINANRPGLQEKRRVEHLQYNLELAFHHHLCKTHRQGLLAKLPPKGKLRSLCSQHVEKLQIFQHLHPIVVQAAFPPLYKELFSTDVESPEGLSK
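Stable Schneider cell line, Gal4 DNA-binding domain fused to ROR gamma, UAS-luciferase. Cmpd 1 hr RT → CuSO4 700 uM final → 20 hr RT → luciferase reagent 10 min → luminescence.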
SW480 rerep = DNA re-replication induction in SW480 cells. SW480 DNA re-replication, Hoechst DNA content imaging, 48 h. Potency, µM (top dose mostly 46.1 µM), most hits filed as activators. 340,000 tested, 1.8% active. AID 624297; further: nearly all actives have a fitted effect of over 55% in size
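250 cells/well; 23 nL cpd via pin tool; 48 hr, 37 C, 5% CO2; Hoechst 40 min; imager read of total nuclear intensity, ex 405/em 500-530 nm.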
KB-3-1 cytotox = KB-3-1 parental cell cytotoxicity; 400,000 tested, 1.4% active; Potency, µM (doses to about 46.1 µM), usual class: cytotoxic; KB-3-1 viability, CellTiter-Glo ATP luminescence, 72 h; AID 1347075; further: nearly all actives have a fitted effect of over 60% in size
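Here the drug-naive KB-3-1 line serves as comparator for MDR sub-line selectivity; cells received compound titrations, 72 h at 37 °C, then CellTiter-Glo readout.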
Gal4-VP16 FLuc = Gal4-VP16 reporter inhibition counter-screen; AID 2546; Potency, µM (series often up to 53.6 µM), usual class: inhibitors; Drosophila S2 Gal4-VP16 UAS-luciferase, luminescence, 20 h; 310,000 tested, 3.5% active;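 further: Gal4-VP16 expression switched on by copper sulfate through the metallothionein promoter; nearly all actives have a fitted effect of over 50% in size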
KB-V1 MDR tox = kills drug-selected multidrug resistant KB-V1 cells | AID 1347076 | 400,000 tested, 3.4% active | Potency, µM (titrated, usually from 46.1 µM), most hits filed as cytotoxic | KB-V1 MDR cells viability, CellTiter-Glo, 72 h; further: nearly all actives have a fitted effect of over 60% in size
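Luminescent ATP read-out (CellTiter-Glo, 10 min) measures survival of drug-selected KB-V1 MDR cells after 72 h, 37 degrees C compound exposure. Medium: phenol-red-free DMEM, 10% FBS. Values from fitted concentration-response curves.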
Numbers stand for hits; – = inactive; ? = inconclusive; · = no result given; ! = not confirmed by another sample; [ ] = remark or other dose. An excerpt weighted towards active compounds, which were near 10% of everything screened. The call rests on the fitted dose curve; in most records, active means well fitted curve in the direction sought with a large enough effect; inconclusive means small, poorly fitted or top-dose-only effect, or another doubt; inactive means no such curve, though single readings can be large; an effect the other way counts as inactive or inconclusive.

SMILES	MCF10A rereplic	RORgamma inh	SW480 rerep	KB-3-1 cytotox	Gal4-VP16 FLuc	KB-V1 MDR tox
CCOC1=CC2=C(C(=O)C(Cl)=CC2=O)[C@@H]2CN(S(=O)(=O)c3ccc(C)cc3)[C@@H](c3ccccc3)[C@H]12	·	·	·	–	·	–
Cc1nn(-c2ccccc2)c(N)c1Sc1cccc([N+](=O)[O-])c1	–	–	–	–	–	?
O=C(CC1(O)C(=O)N(Cc2ccccc2)c2ccc(Br)cc21)c1ccccc1 (configuration not stated)	·	·	·	–	·	–
CC1CC2=C(NC(=S)NC2c2ccccc2F)/C(=C/c2ccccc2F)C1 (configuration not stated)	?	2.82µM	–	–	6.31µM	–
CC(C)c1ccc(C(=O)NNC(=O)c2ccncc2)cc1	–	–	–	?	–	–
O=C(Nc1nnc(SCC(=O)N2CCCc3ccccc32)s1)c1ccc2ccccc2c1	–	6.3µM	–	–	5.6µM	?
O=C(NC(=S)NCc1ccccc1)C1CC1	–	6.31µM	–	–	?	–
CN(C)CCC(=O)N1C/C(=C/c2ccccc2)C(=O)/C(=C\c2ccccc2)C1	–	·	?	–	·	–
CCN(CC)CCNC(=S)NC(=O)c1cn(-c2ccccc2)nc1-c1ccc(OC)cc1	?	7.1µM	?	–	13µM	–
CN1C/C(=C/c2cccnc2)C(=O)/C(=C/c2cccnc2)C1	15µM	5.6µM	?	?	2.8µM	15µM
CN(C)CCCNC(=O)OC1CC2CC1[C@H]1CCCCN1C2=O (some centres not stated)	·	·	·	–	·	–
COc1ccc(CNC(=O)c2c(O)nc3c(C)cccn3c2=O)cc1	·	·	·	–	·	?
COc1cccc(-c2cnc(C(O)c3cccc(F)c3)[nH]2)c1 (configuration not stated)	·	·	·	–	·	–
CCN(CC)CCNC(=O)c1ccc(NC(=O)c2ccc3c(c2)CCC3)cc1	–	–	18.4µM	–	–	–
O=C(Nc1ccccn1)c1ccc2ccccc2c1O	–	?	–[9.22 µM]	–	13µM	–
O=C(Cn1nc(C(F)(F)F)c2c1CCC2)Nc1ccccc1C(F)(F)F	–	–	–	–	–	–
COc1ccc(OC)c(NC(=O)CS(=O)(=O)c2ccccc2)c1	–	–	–	–	–	18.4µM
Fc1ccc(-c2csc(NC(=S)Nc3ccccc3)n2)cc1	?	0.89µM	–	–	3.2µM	–
CCN(CC(=O)NCc1ccc(F)cc1)Cc1nc2ccccc2c(=O)[nH]1	–	4µM	–	–	10µM	–
Cc1ccc(C(=O)N/N=C2\CCc3ccccc32)c(C)c1	–	–	–	–	?	23µM
O=C(COc1cccc2ccccc12)N/N=C/c1ccccc1OCc1ccc(C(=O)O)cc1	?	?	–	–	–	–
COc1cccc2oc(SC)cc(=O)c12	·	31.6µM	·	·	?	·
CCn1ncc(Br)c1C(=O)Nc1ccccc1OC	–	–	–	13µM	–	12µM
CCCCCCCCCCCCCCCC(=O)OCC(COP(=O)(O)OCC[N+](C)(C)C)OC(=O)CCCCCCCCCCCCCCC (configuration not stated)	–	–	–	·	–	·
COc1cccc(N(CC(=O)N2CCC(C)CC2)S(=O)(=O)c2ccc(C)cc2)c1	·	·	·	–	·	–
SMILES	MCF10A rereplic	RORgamma inh	SW480 rerep	KB-3-1 cytotox	Gal4-VP16 FLuc	KB-V1 MDR tox
Cn1ccsc1=NC(=O)c1ccc(Cl)c([N+](=O)[O-])c1	–	–	–	–	–	–
CCOC(=O)CSc1nnc(-c2ccccc2NC(=O)c2ccccc2)o1	–	–	–	–	–	–
O=C(CSc1nc2ccc(Cl)cc2[nH]1)NCCc1ccccc1	?	–	–	–	–	16µM
CCC(CC)C(=O)Oc1c(Sc2ccccc2[N+](=O)[O-])c(C)nn1C(C)(C)C	–	?	–	–	–	14.6µM
CN(C)c1ccc(-c2cncnc2NCCN2CCOCC2)cc1	·	?	·	·	–	·
CC[n+]1c(C=C2C=C(C)OC(C)=C2)sc2ccccc21	?	?	18µM	?	10µM	?
Nc1c(C(=O)NCC2CCCO2)c2nc3ccccc3nc2n1/N=C/c1ccncc1 (configuration not stated)	–	·	–	–	·	–
CCCn1cnc2c(sc3nc4c(cc32)CSC(C)(C)C4)c1=O	–	–	–	–	–	–
O=[N+]([O-])c1ccc(O)c(/C=N/Nc2ncnc3c2cnn3-c2ccccc2)c1	–	?	2.3µM	?	?	–
CC(NC(=O)Cn1ncc(Cl)c(Cl)c1=O)C12CC3CC(CC(C3)C1)C2 (configuration not stated)	3.66µM	12.6µM	5.17µM	6.51µM	?	?
CN(C)c1ccc(CNC(=O)Cc2ccc(NC(=O)N3CCCCc4ccccc43)cc2)cc1	·	·	·	–	·	–
O=C(Nc1ccccc1-c1nnc(SCc2ccc(Cl)cc2Cl)o1)c1ccccc1	–	–	·	–	–	?
C[C@@]12C(=O)Nc3ccccc3C(=O)N1[C@H]1c3cc(Cl)ccc3OC[C@@H]1[C@@H]2c1ccccc1	7.31µM	·	?	?	·	?
O=C(COc1ccc2ccccc2c1)Nc1ccc(O)c(-c2nc3ccccc3o2)c1	·	·	·	–	·	?
COc1ccccc1OCC(=O)NCC1CCCCC1	–	–	–	–	–	21µM
O=C(Cc1cccc2ccccc12)N/N=C/c1ccc2cccc(O)c2n1	?	12.6µM	–	–	?	?
COc1ccccc1/C=C/C(=O)OCC(=O)NC1CCCCCCC1	–	·	–	–	·	–
COc1ccc(NC(=O)C2=C(C)Nc3ncnn3C2c2ccc[nH]2)cc1 (configuration not stated)	·	·	·	–	·	?
COc1ccc(CNC(=O)Nc2cc(C)cc(C)c2)cc1	–	–	–	–	–	?
O=c1[nH]c2cc(Cl)ccc2n1-c1ccccc1	–	–	–[9.22 µM]	–	–	–
CCCCN(C)CCCNC(=O)Cn1ncc2c3ccccc3n(Cc3ccccc3)c2c1=O	·	·	·	–	·	–
COc1ccc(-c2nc3ccc(NS(=O)(=O)c4ccc(C)cc4)cc3o2)cc1	·	·	·	–	·	–

Screening data deposited in PubChem by National Center for Advancing Translational Sciences (NCATS).
